Inconclusive results are not listed. The source made the active and inactive calls. Calls come from the whole dose curve; as a rule, active = well fitted curve in the direction sought with a large enough effect in the repeat runs; inconclusive = weak or mixed curves; inactive = no such curve, though single readings can be large; an effect the other way counts as inactive or inconclusive.
Tests used:
[1] = qHTS RealTime-Glo MT Cell Viability Assay in HepG2 cells - 40 hour (AID 1224870); note: nearly all actives have a fitted effect of over 50% in size
Procedure, shortened: (§1)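 Real-time viability: cells seeded at 600 per well together with NanoLuc and cell-permeant prosubstrate, compounds added after 5 h incubation. Luminescence tracked at 0, 8, 16, 24, 32 and 40 h of exposure.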

[2] = A CellTox Green Cytotoxicity Assay to monitor cytotoxicity in HEK293 cells - 40 hour (AID 1224871); note: nearly all actives have a fitted effect of over 45% in size
Procedure, shortened: (§2)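 HEK293 cells premixed with CellTox Green dye were seeded at 600 cells/well and left 5 h at 37 C/5% CO2 before pin transfer of 23 nL compound in DMSO. Fluorescence from dye bound to dead-cell DNA was read during 40 h treatment.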

[3] = qHTS RealTime-Glo MT Cell Viability Assay in HEK293 cells - 16 hour (AID 1224872); note: top concentration of the series differs between compounds; nearly all actives have a fitted effect of over 50% in size
Procedure, shortened: (§3)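 Reads taken at 0, 8, 16, 24, 32 and 40 h from the same wells. HEK293 cells (600/well) carried RealTime-Glo reagents from seeding, with compound added after a 5 h settle at 37 C.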

[4] = qHTS RealTime-Glo MT Cell Viability Assay in HepG2 cells - 8 hour (AID 1224873); note: nearly all actives have a fitted effect of over 55% in size
Procedure, shortened: as §1

[5] = qHTS RealTime-Glo MT Cell Viability Assay in HEK293 cells - 40 hour (AID 1224874); conditions: RealTime-Glo luminescence; max response: hits give low values; note: nearly all actives have a fitted effect of over 50% in size
Procedure, shortened: (§4)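 HEK293 cells mixed with RealTime-Glo reagents (NanoLuc plus cell-permeant prosubstrate) at 600 cells/well, preincubated 5 h at 37 C/5% CO2, then given 23 nL compound in DMSO. Nonlytic luminescence from viable cells was read at 0, 8, 16, 24, 32 and 40 h.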

[6] = A CellTox Green Cytotoxicity Assay to monitor cytotoxicity in HEK293 cells - 24 hour (AID 1224875); note: series mostly up to about 77 µM; nearly all actives have a fitted effect of over 45% in size
Procedure, shortened: as §2

[7] = A CellTox Green Cytotoxicity Assay to monitor cytotoxicity in HepG2 cells - 16 hour (AID 1224876); note: nearly all actives have a fitted effect of over 45% in size
Procedure, shortened: (§5)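 HepG2 cells were seeded together with the CellTox Green dye at 600 cells/well, left 5 h at 37 C/5% CO2, then given compounds in DMSO. Fluorescence from dye bound to dead-cell DNA was read repeatedly over 40 h of treatment at 37 C.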

[8] = qHTS RealTime-Glo MT Cell Viability Assay in HepG2 cells - 32 hour (AID 1224877); note: nearly all actives have a fitted effect of over 55% in size
Procedure, shortened: (§6)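 HepG2 suspension premixed with RealTime-Glo reagents is plated at 600 cells per well and left 5 h at 37 C/5% CO2. Compounds in DMSO then go in, and bioluminescence reflecting viable cell number is recorded over 40 h.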

[9] = A CellTox Green Cytotoxicity Assay to monitor cytotoxicity in HepG2 cells - 24 hour (AID 1224878); note: nearly all actives have a fitted effect of over 45% in size
Procedure, shortened: as §5

[10] = A CellTox Green Cytotoxicity Assay to monitor cytotoxicity in HepG2 cells - 40 hour (AID 1224879); note: nearly all actives have a fitted effect of over 40% in size
Procedure, shortened: as §5

[11] = qHTS RealTime-Glo MT Cell Viability Assay in HEK293 cells - 0 hour (AID 1224880)
Procedure, shortened: as §4

[12] = A CellTox Green Cytotoxicity Assay to monitor cytotoxicity in HEK293 cells - 32 hour (AID 1224881); note: nearly all actives have a fitted effect of over 40% in size
Procedure, shortened: as §2

[13] = A CellTox Green Cytotoxicity Assay to monitor cytotoxicity in HepG2 cells - 0 hour (AID 1224882); note: nearly all actives have a fitted effect of over 35% in size
Procedure, shortened: as §5

[14] = A CellTox Green Cytotoxicity Assay to monitor cytotoxicity in HepG2 cells - 32 hour (AID 1224883); note: nearly all actives have a fitted effect of over 50% in size
Procedure, shortened: as §5

[15] = A CellTox Green Cytotoxicity Assay to monitor cytotoxicity in HEK293 cells - 8 hour (AID 1224884); note: nearly all actives have a fitted effect of over 35% in size
Procedure, shortened: as §2

[16] = qHTS RealTime-Glo MT Cell Viability Assay in HepG2 cells - 16 hour (AID 1224885); note: nearly all actives have a fitted effect of over 50% in size
Procedure, shortened: as §6

[17] = qHTS RealTime-Glo MT Cell Viability Assay in HEK293 cells - 24 hour (AID 1224886)
Procedure, shortened: as §3

[18] = qHTS RealTime-Glo MT Cell Viability Assay in HEK293 cells - 8 hour (AID 1224887)
Procedure, shortened: as §4

[19] = A CellTox Green Cytotoxicity Assay to monitor cytotoxicity in HEK293 cells - 16 hour (AID 1224888); note: nearly all actives have a fitted effect of over 35% in size
Procedure, shortened: as §2

[20] = qHTS RealTime-Glo MT Cell Viability Assay in HepG2 cells - 0 hour (AID 1224889); note: nearly all actives have a fitted effect of over 50% in size
Procedure, shortened: as §6
% is set by controls: 0 for no effect and ±100 for the full control effect.

C=C(C)C1CC=C(C)C(O)C1 (stereo not given)
inactive: Potency [1] | Potency [2] | Potency [3] | outcome [4] | max response [5] 9.55% | Potency [6] | Potency [7] | Potency [8] | Potency [9] | Potency [10] | outcome [11] | Potency [12] | Potency [13] | Potency [14] | Potency [15] | outcome [16] | Potency [17] | Potency [18] | Potency [19] | Potency [20]

C[C@H]1O[C@@H](n2cc(F)c(=O)[nH]c2=O)[C@H](O)[C@@H]1O
inactive: Potency [1] | Potency [2] | Potency [3] | outcome [4] | max response [5] 0.654% | Potency [6] | Potency [7] | Potency [8] | Potency [9] | Potency [10] | outcome [11] | Potency [12] | Potency [13] | Potency [14] | Potency [15] | outcome [16] | Potency [17] | Potency [18] | Potency [19] | Potency [20]

CCC(C)OC(=O)N1CCCCC1CCO (stereo not given)
inactive: Potency [1] | Potency [2] | Potency [3] | outcome [4] | max response [5] -15.9% | Potency [6] | Potency [7] | Potency [8] | Potency [9] | Potency [10] | outcome [11] | Potency [12] | Potency [13] | Potency [14] | Potency [15] | outcome [16] | Potency [17] | Potency [18] | Potency [19] | Potency [20]

COc1ccc2cc(C=O)ccc2c1
inactive: Potency [1] | Potency [2] | Potency [3] | outcome [4] | max response [5] 2.85% | Potency [6] | Potency [7] | Potency [8] | Potency [9] | Potency [10] | outcome [11] | Potency [12] | Potency [13] | Potency [14] | Potency [15] | outcome [16] | Potency [17] | Potency [18] | Potency [19] | Potency [20]

N#CC1(O)CCCCC1
inactive: Potency [1] | Potency [2] | Potency [3] | outcome [4] | max response [5] -16.1% | Potency [6] | Potency [7] | Potency [8] | Potency [9] | Potency [10] | outcome [11] | Potency [12] | Potency [13] | Potency [14] | Potency [15] | Potency [17] | Potency [18] | Potency [19] | Potency [20]

CC1(C)OC(=O)Nc2ccc(Br)cc21
inactive: Potency [1] | Potency [2] | Potency [3] | outcome [4] | max response [5] 0.0036% | Potency [6] | Potency [7] | Potency [8] | Potency [9] | Potency [10] | outcome [11] | Potency [12] | Potency [13] | Potency [14] | Potency [15] | outcome [16] | Potency [17] | Potency [18] | Potency [19]

CCN1CCN(c2cc3c(cc2F)c(=O)c(C(=O)O)cn3C2CC2)CC1
inactive: Potency [1] | Potency [2] | Potency [3] | outcome [4] | max response [5] -0.866% | Potency [6] | Potency [7] | Potency [8] | Potency [9] | Potency [10] | outcome [11] | Potency [12] | Potency [13] | Potency [14] | Potency [15] | Potency [17] | Potency [18] | Potency [19] | Potency [20]

N#CCN(CC#N)CCN(CC#N)CC#N
inactive: Potency [1] | Potency [2] | Potency [3] | outcome [4] | max response [5] 4.6% | Potency [6] | Potency [7] | Potency [8] | Potency [9] | Potency [10] | outcome [11] | Potency [12] | Potency [13] | Potency [14] | Potency [15] | outcome [16] | Potency [17] | Potency [18] | Potency [19]

C=C(C)[C@H]1CC=C(C)CC1
inactive: Potency [1] | Potency [2] | Potency [3] | outcome [4] | max response [5] 0.727% | Potency [6] | Potency [7] | Potency [8] | Potency [9] | Potency [10] | outcome [11] | Potency [12] | Potency [13] | Potency [14] | Potency [15] | outcome [16] | Potency [17] | Potency [18] | Potency [20]

Nc1ncnc2c1ncn2Cc1c(F)cccc1Cl
inactive: Potency [1] | Potency [2] | Potency [3] | outcome [4] | max response [5] -12.1% | Potency [6] | Potency [7] | Potency [8] | Potency [9] | Potency [10] | outcome [11] | Potency [12] | Potency [13] | Potency [14] | Potency [15] | outcome [16] | Potency [17] | Potency [18] | Potency [19] | Potency [20]

Cc1ccc(Nc2ccc(O)c3c2C(=O)c2ccccc2C3=O)cc1
inactive: Potency [1] | Potency [2] | Potency [3] | outcome [4] | max response [5] 7.86% | Potency [6] | Potency [7] | Potency [8] | Potency [9] | Potency [10] | outcome [11] | Potency [12] | Potency [13] | Potency [14] | Potency [15] | outcome [16] | Potency [17] | Potency [18] | Potency [19] | Potency [20]

O=C(O)C1CCC1
inactive: Potency [1] | Potency [2] | Potency [3] | outcome [4] | max response [5] -0.0608% | Potency [6] | Potency [7] | Potency [8] | Potency [9] | Potency [10] | outcome [11] | Potency [12] | Potency [13] | Potency [14] | Potency [15] | outcome [16] | Potency [17] | Potency [18] | Potency [19] | Potency [20]

Reference: PubChem BioAssay (Tox21)
